Measurements as given in PubChem BioAssay AID1159580 (chemical genetic matrix, 2015).
The whole screen tested about 5,500 compounds, of which about 2,000 (36%) were called active. Roughly 18% stayed inconclusive and do not appear here. No stated cut-off is given here; in the data, active means normalized growth mostly below about 0.91 (no sharp cut-off); inconclusive means no clear call, values can overlap the other calls; inactive means mostly above about 0.92. This is one part of the list.

Test: chemical genetic growth profiling, strain panel (AID 1159580);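 further: tested at 20 µM; growth read once vehicle control cultures reached saturation at 30 °C; 1 = growth at the plate median or of vehicle wells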
Settings: growth OD

Measured: normalized growth

COc1c2ccoc2nc2c(OC)c(OCC(O)C(C)(C)O)ccc12 (configuration not stated)
inactive: S. cerevisiae deletion strains, locus YJR075W, strain HOC1, stronger effect = lower value 1.07 | S. cerevisiae deletion strains, locus YKL009W, strain mrt4, stronger effect = lower value 0.944 | S. cerevisiae deletion strains, locus YKL068W, stronger effect = lower value 0.978 | S. cerevisiae deletion strains, locus YKL085W, strain MDH1 (second series), stronger effect = lower value 1 | S. cerevisiae deletion strains, locus YKL085W, strain MDH1, stronger effect = lower value 1 | S. cerevisiae deletion strains, locus YKL160W, strain elf1, stronger effect = lower value 1.03 | S. cerevisiae deletion strains, locus YKL190W, strain CNB1, stronger effect = lower value 0.979 | S. cerevisiae deletion strains, locus YKR001C, strain vps1, stronger effect = lower value 0.985 | S. cerevisiae deletion strains, locus YKR026C, strain gcn3, stronger effect = lower value 1.02 | S. cerevisiae deletion strains, locus YKR091W, strain srl3, stronger effect = lower value 1.01 | S. cerevisiae deletion strains, locus YLL001W, strain dnm1, stronger effect = lower value 1.03 | S. cerevisiae deletion strains, locus YLL026W, stronger effect = lower value 1.01 | S. cerevisiae deletion strains, locus YLL041C, strain sdh2, stronger effect = lower value 1.02 | S. cerevisiae deletion strains, locus YLR027C, strain aat2, stronger effect = lower value 1.03 | S. cerevisiae deletion strains, locus YLR039C, strain RIC1, stronger effect = lower value 0.974 | S. cerevisiae deletion strains, locus YLR058C, strain SHM2, stronger effect = lower value 0.991 | S. cerevisiae deletion strains, locus YLR102C, strain apc9, stronger effect = lower value 0.99 | S. cerevisiae deletion strains, locus YLR113W, strain HOG1, stronger effect = lower value 1.03 | S. cerevisiae deletion strains, locus YLR221C, strain rsa3, stronger effect = lower value 1.03 | S. cerevisiae deletion strains, locus YLR258W, strain gsy2, stronger effect = lower value 1.02 | S. cerevisiae deletion strains, locus YLR262C, strain YPT6 (second series), stronger effect = lower value 1.04 | S. cerevisiae deletion strains, locus YLR262C, strain YPT6, stronger effect = lower value 0.938 | S. cerevisiae deletion strains, locus YLR268W, strain sec22, stronger effect = lower value 1.02 | S. cerevisiae deletion strains, locus YLR320W, strain mms22, stronger effect = lower value 1.03 | S. cerevisiae deletion strains, locus YLR330W, strain CHS5, stronger effect = lower value 0.992 | S. cerevisiae deletion strains, locus YLR342W, strain FKS1 (second series), stronger effect = lower value 0.992 | S. cerevisiae deletion strains, locus YLR342W, strain FKS1, stronger effect = lower value 1.02 | S. cerevisiae deletion strains, locus YLR357W, strain rsc2, stronger effect = lower value 1.06 | S. cerevisiae deletion strains, locus YLR370C, strain arc18, stronger effect = lower value 1.01 | S. cerevisiae deletion strains, locus YLR371W, strain rom2, stronger effect = lower value 0.976 | S. cerevisiae deletion strains, locus YLR384C, strain iki3, stronger effect = lower value 1 | S. cerevisiae deletion strains, locus YLR418C, strain cdc73, stronger effect = lower value 1.04 | S. cerevisiae deletion strains, locus YML016C, strain PPZ1, stronger effect = lower value 0.99 | S. cerevisiae deletion strains, locus YML032C, strain rad52, stronger effect = lower value 0.974 | S. cerevisiae deletion strains, locus YML120C, strain ndi1, stronger effect = lower value 1.02 | S. cerevisiae deletion strains, locus YML124C, strain tub3, stronger effect = lower value 0.99 | S. cerevisiae deletion strains, locus YMR058W, strain fet3, stronger effect = lower value 1.03 | S. cerevisiae deletion strains, locus YMR078C, strain ctf18, stronger effect = lower value 0.97 | S. cerevisiae deletion strains, locus YMR125W, strain sto1, stronger effect = lower value 1.04 | S. cerevisiae deletion strains, locus YMR129W, stronger effect = lower value 1.01 | S. cerevisiae deletion strains, locus YMR205C, strain PFK2, stronger effect = lower value 1.04 | S. cerevisiae deletion strains, locus YMR223W, strain ubp8, stronger effect = lower value 0.961 | S. cerevisiae deletion strains, locus YMR231W, strain pep5, stronger effect = lower value 1 | S. cerevisiae deletion strains, locus YMR263W, strain SAP30, stronger effect = lower value 1.01 | S. cerevisiae deletion strains, locus YMR307W, strain GAS1, stronger effect = lower value 0.941 | S. cerevisiae deletion strains, locus YNL067W, strain RPL9B, stronger effect = lower value 1.03 | S. cerevisiae deletion strains, locus YNL071W, strain lat1, stronger effect = lower value 1.02 | S. cerevisiae deletion strains, locus YNL128W, strain TEP1, stronger effect = lower value 1.01 | S. cerevisiae deletion strains, locus YNL153C, strain GIM3, stronger effect = lower value 1.02 | S. cerevisiae deletion strains, locus YNL183C, strain NPR1, stronger effect = lower value 0.985 | S. cerevisiae deletion strains, locus YNL209W, strain ssb2, stronger effect = lower value 1.02 | S. cerevisiae deletion strains, locus YNL233W, strain BNI4, stronger effect = lower value 1.02 | S. cerevisiae deletion strains, locus YNL248C, strain rpa49, stronger effect = lower value 1.02 | S. cerevisiae deletion strains, locus YNL250W, strain rad50, stronger effect = lower value 0.989 | S. cerevisiae deletion strains, locus YNL271C, strain bni1, stronger effect = lower value 0.989 | S. cerevisiae deletion strains, locus YNL298W, strain CLA4, stronger effect = lower value 0.975 | S. cerevisiae deletion strains, locus YNL307C, strain MCK1, stronger effect = lower value 0.976 | S. cerevisiae deletion strains, locus YNL322C, strain KRE1 (second series), stronger effect = lower value 1.03 | S. cerevisiae deletion strains, locus YNL322C, strain KRE1, stronger effect = lower value 0.995 | S. cerevisiae deletion strains, locus YNR049C, strain mso1, stronger effect = lower value 1.02 | S. cerevisiae deletion strains, locus YNR052C, strain pop2, stronger effect = lower value 0.962 | S. cerevisiae deletion strains, locus YOL006C, strain TOP1, stronger effect = lower value 1.01 | S. cerevisiae deletion strains, locus YOL012C, strain htz1 1.86 | S. cerevisiae deletion strains, locus YOL147C, strain pex11, stronger effect = lower value 0.996 | S. cerevisiae deletion strains, locus YOR001W, strain rrp6, stronger effect = lower value 1.02 | S. cerevisiae deletion strains, locus YOR061W, strain CKA2, stronger effect = lower value 0.997 | S. cerevisiae deletion strains, locus YOR069W, strain VPS5, stronger effect = lower value 0.99 | S. cerevisiae deletion strains, locus YOR070C, strain gyp1, stronger effect = lower value 1 | S. cerevisiae deletion strains, locus YOR080W, strain dia2, stronger effect = lower value 0.999 | S. cerevisiae deletion strains, locus YOR083W, strain WHI5, stronger effect = lower value 1.03 | S. cerevisiae deletion strains, locus YOR106W, strain vam3, stronger effect = lower value 1.04 | S. cerevisiae deletion strains, locus YOR136W, strain idh2, stronger effect = lower value 0.982 | S. cerevisiae deletion strains, locus YOR144C, strain elg1, stronger effect = lower value 0.978 | S. cerevisiae deletion strains, locus YOR184W, strain ser1, stronger effect = lower value 0.946 | S. cerevisiae deletion strains, locus YOR231W, strain MKK1, stronger effect = lower value 1.01 | S. cerevisiae deletion strains, locus YOR265W, strain rbl2, stronger effect = lower value 1 | S. cerevisiae deletion strains, locus YOR270C, strain vph1, stronger effect = lower value 1.07 | S. cerevisiae deletion strains, locus YOR290C, strain snf2, stronger effect = lower value 1.02 | S. cerevisiae deletion strains, locus YOR316C, strain cot1, stronger effect = lower value 0.99 | S. cerevisiae deletion strains, locus YPL051W, strain arl3, stronger effect = lower value 1.05 | S. cerevisiae deletion strains, locus YPL055C, strain LGE1, stronger effect = lower value 1.03 | S. cerevisiae deletion strains, locus YPL078C, strain atp4, stronger effect = lower value 1.03 | S. cerevisiae deletion strains, locus YPL106C, strain sse1, stronger effect = lower value 1.02 | S. cerevisiae deletion strains, locus YPL240C, strain hsp82, stronger effect = lower value 1 | S. cerevisiae deletion strains, locus YPL241C, strain CIN2, stronger effect = lower value 0.992 | S. cerevisiae deletion strains, locus YPL256C, strain CLN2, stronger effect = lower value 1.03 | S. cerevisiae deletion strains, locus YPR119W, strain clb2, stronger effect = lower value 0.998 | S. cerevisiae deletion strains, locus YPR141C, strain kar3, stronger effect = lower value 0.995 | S. cerevisiae deletion strains, locus YPR163C, strain tif3, stronger effect = lower value 0.98 | S. cerevisiae deletion strains, locus YPR167C, strain met16, stronger effect = lower value 0.992 | S. cerevisiae deletion strains, strain wtn01, stronger effect = lower value 1.02 | S. cerevisiae strains, strain wild type, stronger effect = lower value 0.996
